rRNA inh HTS: inhibits bacterial ribosomal RNA function over humanized ribosomes. E. coli WT GFP vs humanized-ribosome RFP mutants, fluorescence, 24 h; hits give low values; DMSO median 0, no signal -100. GFP signal change (wild-type ribosome), % (no concentration beside the values). hit rate 1.6% among 350,000;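 active = significant combined selectivity score with lowered wild-type GFP, culture density cut under 30%, mutant RFP and density less affected; inactive = any of these conditions unmet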
RAD52 inh: inhibitors of human RAD52 DNA annealing; P43351; recombinant RAD52 DNA annealing, FRET fluorescence; inhibition, % at 18.7 µM; hit rate 0.46% among 360,000;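 active = every replicate showing at least 50% inhibition; inconclusive = mean inhibition at least 50% but not in every replicate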
Target sequence (P43351 whole entry, looked up): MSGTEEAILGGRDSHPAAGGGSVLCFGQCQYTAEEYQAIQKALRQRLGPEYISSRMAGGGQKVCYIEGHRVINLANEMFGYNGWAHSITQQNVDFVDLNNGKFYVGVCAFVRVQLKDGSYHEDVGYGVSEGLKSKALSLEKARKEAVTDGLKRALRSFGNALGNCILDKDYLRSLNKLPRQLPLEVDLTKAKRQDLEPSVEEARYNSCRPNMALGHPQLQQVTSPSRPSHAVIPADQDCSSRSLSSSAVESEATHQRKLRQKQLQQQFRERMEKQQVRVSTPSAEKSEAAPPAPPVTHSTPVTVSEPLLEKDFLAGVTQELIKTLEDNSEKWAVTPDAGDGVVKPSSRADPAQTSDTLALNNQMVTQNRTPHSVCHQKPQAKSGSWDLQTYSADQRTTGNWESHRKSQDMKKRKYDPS
NSD2 inh: inhibitors of human histone methyltransferase NSD2; O96028; NSD2 peptide methylation, AlphaScreen, 120 min; inhibition, % at 12.5 µM; hit rate 0.54% among 310,000; in the data active = inhibition above about 50%
MLL AF4-AF9 inh: blocks AF4 peptide binding to human AF9. AlphaScreen, biotin-AF4 peptide binding to FLAG-AF9. inhibition, % at 10 µM. hit rate 0.47% among 350,000. AID 651704;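 active = every replicate reaching a set inhibition limit, whatever the replicate mean, cut at about 25% in these data; inconclusive = mean inhibition reaches that limit but some replicates miss it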;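 note: 0% = plate neutral control median and 100% = total signal loss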
CASP6 VEID inh: blocks human caspase-6 cleavage activity. P55212. purified caspase-6, Z-VEID-R110 cleavage fluorescence. inhibition, % at 12.5 µM. hit rate 0.53% among 350,000. AID 686996;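 active = mean inhibition across replicates at least about 35%, with every replicate also reaching that limit, limit read from the data; inconclusive = only one of the two criteria met; inactive = neither criterion met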;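 note: 0% = median of neutral control wells and 100% = no fluorescence left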
HepG2 cytotox: HepG2 cell cytotoxicity; shares compounds with rRNA inh HTS; HepG2 viability, ATP luminescence, 72 h; activity change, negative = cytotoxicity, unspecified at 26 µM; 30 tested, under 10 active;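 active = compounds whose fitted half-maximal signal-loss concentration is at most twice their highest valid dose; inconclusive = flat curve with 30 to 70% signal loss, or poor fit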
AID977621: wild-type E. coli growth inhibition versus H69 humanized strain – H69 mutant RFP, wild-type GFP, cherry-pick, dose response. shares compounds with rRNA inh HTS. fluorescence, 24 h. activity change, negative = inhibition at 50 µM. 1,900 tested, under 10 active. AID 977621;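 active = Wild-type ribosome reporter drop at least double the humanized mutant ribosome reporter drop, growth loss under a set limit; inconclusive = no clear call, values can overlap the other calls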;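 note: wild-type GFP and H69 mutant RFP strains grown together 50/50 in each well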
AID977628: E. coli growth inhibition, wild-type GFP versus h24 humanized RFP strain, dose response, h24 mutant RFP vs wild-type GFP, cherry-pick | shares compounds with rRNA inh HTS | E. coli WT GFP strain growth, fluorescence, 24 h | activity change, negative = inhibition at 50 µM | 1,900 tested, under 10 active;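 active = compound lowering the normal-ribosome reporter at least twice as much as the humanized-ribosome reporter, growth loss under a set limit; inconclusive = no clear call, values can overlap the other calls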;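 note: wild-type GFP and h24 humanized RFP strains co-cultured 1 to 1 per well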
Active calls of the source: *; ? = inconclusive; / = no result given. Hits are enriched below; roughly 2.5% of the tested compounds scored in any of these assays.

SMILES	rRNA inh HTS	RAD52 inh	NSD2 inh	MLL AF4-AF9 inh	CASP6 VEID inh	AID977621	AID977628	others
CCOC(=O)c1cccc(OS(=O)(=O)Cc2ccccc2)c1	-25.5*	-6.2	-0.1	-4.9	1.2	-9.12	/
c1coc(CSc2ncnc3c2oc2ccccc23)c1	-22.9*	-30.5	-1.0	1.3	1.0	-6.33	-5.49
CN(C)C(=O)C[C@@H]1CC[C@H](NC(=O)C2CC2)[C@H](CO)O1	1.8	-9.9	/	2.1	-1.1	/	/
C[C@@H]1CCCCO[C@H](CN(C)C(=O)CCCN(C)C)[C@H](C)CN([C@@H](C)CO)C(=O)c2cc(NC(=O)Nc3cccc4ccccc34)ccc2O1	-36.1*	29.7	/	16.1	-2.3	/	/	HepG2 cytotox=15.3
COC(=O)CC1COc2ccccc2N1C(=O)c1ccc(Br)cc1 (centres undefined)	-24.8*	-5.7	-0.6	-5.1	3.8	-1.54	2.88
CC1CC(C)CN(C(=O)COC(=O)c2ccc([N+](=O)[O-])o2)C1 (centres undefined)	-1.1	-10.0	-0.9	-19.6	21.6	/	/
COc1ccc(C#Cc2ccc3c(c2)[C@@H]2[C@@H](CCN2Cc2nccs2)[C@@H](CO)N3)cc1	-21.9*	/	/	-2.2	/	/	?
Cc1noc(C)c1NC(=O)Nc1ccc2c(c1)C(=O)N([C@@H](C)CO)C[C@@H](C)[C@@H](CN(C)S(=O)(=O)c1ccc(F)cc1)OCCCC[C@@H](C)O2	-3.8	17.3	/	3.5	-0.7	/	/
Cc1ccc(S(=O)(=O)N2CCN(C(=O)COC(=O)c3nc(Cl)ccc3Cl)CC2)c(C)c1	-2.3	-7.9	-2.7	5.3	-1.1	/	/
COc1cccc(NC(=O)c2ccc(-c3ccc([N+](=O)[O-])cc3)o2)c1	-28.2*	-45.7	-3.3	1.1	4.5	-22.9	/
Cc1cc(F)ccc1-c1cc(C(=O)NCC2CCCCC2)[nH]n1	-36.0*	1.6	-3.8	-3.4	0.1	/	?
CC(=O)NS(=O)(=O)c1ccc(NC(=O)COc2ccc(C(=O)c3ccccc3)cc2)cc1	-27.0*	-17.0	-1.0	12.8	3.1	?	/
COc1ccc(C#Cc2ccc3c(c2)[C@]2(C(=O)N3)[C@H](C(N)=O)[C@H]3C(=O)O[C@H](c4ccccc4)[C@H](c4ccccc4)N3[C@@H]2c2ccc(OCCO)cc2)cc1	/	-20.2	/	-1.3	-2.8	/	/
CSc1ccccc1NC(=O)c1ccccc1N(C)S(C)(=O)=O	/	/	-0.9	/	/	/	/
CCCCN1C2CCCC1CC(NC(=O)c1cccc(OC)c1)C2 (centres undefined)	7.9	-7.0	25.1	-3.4	0.1	/	/
Cc1cc(Cl)ccc1OCCCC(=O)OCC(N)=O	-18.1*	-20.6	-1.0	-3.7	2.5	-19.7	?
COc1ccc(OC(C)C(=O)Nc2cccc(F)c2)cc1 (centres undefined)	-22.8*	-8.3	-4.1	-2.7	-1.5	-1.75	?
COc1cccc(C(=O)NC2CC3CCCC(C2)N3S(=O)(=O)c2ccccc2)c1 (centres undefined)	-31.1*	-9.3	-1.7	6.7	-0.5	?	/
COCC(=O)Nc1ccc2c(c1)C(=O)N(C)[C@@H]1CC[C@H](CC(=O)NCC3CCCCC3)O[C@@H]1CO2	0.2	-14.4	/	0.6	0.9	/	/
CC(C)(C)N(Cc1ccccc1)C(=O)COC(=O)Cn1cnc2ccccc2c1=O	-31.7*	-8.1	-3.0	-6.7	0.1	-1.19	-2.88
COc1cccc(NC(=O)C[C@H]2CC[C@H]3[C@@H](COc4ccc(NC(=O)c5ccccc5F)cc4C(=O)N3C)O2)c1	2.1	-4.9	/	-1.7	-0.7	/	/
C[C@@H]1CN([C@H](C)CO)C(=O)Cc2cc(NC(=O)c3ccncc3)ccc2O[C@H]1CN(C)Cc1ccccc1	-1.0	7.9	/	-11.6	-2.0	/	/
CCCNC(=O)N[C@H]1CC[C@@H](CCn2cc(C3CCCCC3)nn2)O[C@H]1CO	-1.6	16.7	/	-10.0	1.2	/	/
O=C(Nc1ccc(F)cc1)N1CCCCN2[C@@H](CO)[C@H](c3ccc(-c4ccncc4)cc3)[C@@H]2C1	-19.6*	17.0	/	3.5	0.9	-9.28	/
CN(C)S(=O)(=O)c1cccc(NC(=O)c2ccc3c(c2)S(=O)(=O)N=C2CCCCCN23)c1	-19.8*	-26.5	1.2	-2.9	-1.1	-12.9	-10.2
O=C(NCCCN1CCOCC1)c1sc2cc([N+](=O)[O-])ccc2c1Cl	/	/	2.3	/	/	/	-8.63
Cc1ccc(C)c(-c2[nH]ncc2CN2CCCC(CO)(Cc3ccccc3C)C2)c1 (centres undefined)	-30.4*	-3.2	7.6	8.4	3.7	-8.88	/

Assay outcomes from PubChem BioAssay.
